# In all, about 370,000 compounds went through this assay and about 6,800 (1.8%) were called active. The sample holds actives, similar compounds and a random draw of the others, so the mix is not that of the screen. A number with no mark means an inactive call.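 How the source made its calls: active means activation above a cutoff set at the mean of all screened compounds plus 3 SD (cut at about 10% in these data); inactive means the rest.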
# Tested on: Nuclear hormone receptor DAF-12 (Heterodera glycines), GAL4 fusion
# Assay: H. glycines DAF-12 receptor agonists, primary screen, cell-based, luminescence, HEK293, GAL4 fusion, UAS-luciferase (AID 687014);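 further: 0% = DMSO wells and 100% = sodium butyrate wells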
# Settings: HEK293 GAL4-hgDAF12 UAS-luciferase reporter, agonist luminescence; at 6.8 µM; hits give high values; normalized to butyrate control
row,SMILES,activation
1,CCCN(CCC)c1ccc(C(O)c2nnc(-c3ccccc3)o2)cc1 (stereo not drawn),-0.77%
2,CC(C)C(=O)Nc1ccc2c(c1)oc1ccccc12,12.2% (active)
3,Oc1cccc2cc(-c3ccncc3)cnc12,15.1% (active)
4,N#Cc1c(N)nc2c(c1N)CC(C(F)(F)F)O2 (stereo not drawn),2.74%
5,CCOC(=O)C1CCN(C(=O)COC(=O)C2CCN(S(=O)(=O)c3ccc4c(c3)OCCO4)CC2)CC1,1.65%
6,CCn1c(SCC(C)=O)nc2sc3c(c2c1=O)CCCC3,-0.6%
7,CC(=O)Nc1cccc(C(=O)OCN2C(=O)c3ccccc3C2=O)c1,-0.37%
8,O=C(NC1=CC(=O)c2ccccc2C1=O)c1ccccc1,-6.53%
9,CCOC(=O)[C@]12CCCC=C1N(Cc1ccc(OC)cc1)C(=O)[C@@H]2CC(=O)N1CCOCC1,0.99%
10,CC(C)=CCc1c(O)c(CC=C(C)C)c2occ(-c3ccc(O)cc3)c(=O)c2c1O,1.09%
11,CC(C)[C@H]1COCCS(=O)(=O)N1Cc1ccccc1-c1cccc2c1sc1ccccc12,2.06%
12,COC(=O)c1c(NC(C)=O)sc(C(=O)Nc2ccccc2OC)c1C,-3.24%
13,Cc1ccccc1Nc1nc(-c2cccnc2)cs1,17.6% (active)
14,Cc1ccc2nc(-c3ccc(SCC(=O)Nc4cc(C)on4)nc3)[nH]c2c1,15.3% (active)
15,O=C(Nc1ccccn1)C1CCN(S(=O)(=O)c2ccc3c(c2)OCCO3)CC1,5.62%
16,O=C(CSc1nc2ccccc2n1Cc1ccccc1Cl)N/N=C\c1c[nH]c2ccccc12,0.95%
17,O=C(NCCCc1ccccc1)[C@H](Cc1ccccc1)NC1(C(=O)NCCc2c[nH]c3ccccc23)CCC1,-3.84%
18,COCCNC(=O)Nc1ccc2nc(-c3ccco3)c(-c3ccco3)nc2c1,-6.29%
19,COc1ccccc1NS(=O)(=O)c1ccc(C)c(C(=O)NNC(=O)c2csc(N3CCOCC3)n2)c1,-0.05%
20,Nc1nc2cc(Cl)ccc2n1N,0.42%

row,SMILES,activation
1,O=C1Nc2ccccc2C1=NN=Cc1ccco1,0.84%
2,COC(=O)C1=C(C)N(Cc2ccc(C(F)(F)F)cc2)C(=NCc2ccc(C(F)(F)F)cc2)NC1c1cccc(Cl)c1 (stereo not drawn),6.59%
3,Cc1ccc(CN2CCCCC(NC(=O)C3CCCCC3)C2=O)cc1 (stereo not drawn),-1.5%
4,NC1=NN(c2cccc(C(=O)O)c2)C(=O)C1,0.87%
5,O=C(OCC#CCSc1nnc(-c2ccco2)o1)c1ccc(F)cc1,-3.04%
6,CCOC(=O)C1=C(C(=O)OCC)C2N(Cc3ccc(C#N)cc3)c3ccccc3[C@@]23C[C@@H](C(=O)OC)N(S(=O)(=O)c2ccc(F)cc2)C3=N1 (stereo partly drawn),2.34%
7,CCC1(C)COC(c2ccc(OC)c(OC)c2)OC1 (stereo not drawn),-1.37%
8,O=C(CSc1nc2ccccc2o1)N/N=C/c1ccccc1C(=O)O,1.68%
9,O=C1Oc2ccccc2C(=O)/C1=C/c1ccccc1O,-1.59%
10,Cc1cc(C)c(S(=O)(=O)N2CCC(C(=O)OCc3c(C)noc3C)CC2)c(C)c1,1.53%
11,Cc1nonc1C(=O)N/N=C/c1ccc(O)cc1,10.9% (active)
12,CC(C)n1c(O)c(N=Nc2ccccn2)c2ccccc21,1.77%
13,O=C(Nc1ccccc1)c1ccc2c(c1)OCCCO2,15.1% (active)
14,Cc1cc2nc(SCCN3CCOCC3)[nH]c2cc1C,11.8% (active)
15,O=C(NCCCN1CCN(c2ccccc2F)CC1)C1CCC(=O)N1C1CCCCC1 (stereo not drawn),0.6%
16,Cc1ccc(NC(=O)C2(N3CCC3=O)CCCCC2)cc1,-1.36%
17,O=C(O)C1CCCN1S(=O)(=O)c1ccc(Br)cc1 (stereo not drawn),0.88%
18,COc1cc(CN2CCNC(=O)C2CC(=O)NCCc2ncccc2C)cc(OC)c1 (stereo not drawn),-1.06%
19,COC(=O)[C@]12C[C@H](CC(=O)NCc3ccccc3)C(=O)N(Cc3ccccc3)C1=C[C@H](COCc1ccccc1)O[C@@H]2C,-0.41%
20,Cc1ccsc1C(=O)N/N=C/c1ccc([N+](=O)[O-])cc1,13.9% (active)

row,SMILES,activation
1,N[C@@H](Cc1ccccc1)C(=O)N1CCC[C@@H]1C(=O)N1CCC2CCN(S(=O)(=O)c3ccccc3)CC21 (stereo partly drawn),2.75%
2,O=C(C1CCCN1S(=O)(=O)c1ccccc1)N1CCc2ccccc2C1 (stereo not drawn),-1.43%
3,CC(=O)Nc1nc2ncccn2c1-c1ccc(C(F)(F)F)cc1,0.34%
4,CCOCCCNC(=O)c1cc2c(=O)n3ccccc3nc2s1,3.33%
5,CC(OC(=O)Cc1ccc(F)cc1)C(=O)N1CCc2ccccc21 (stereo not drawn),0.83%
6,O=C(NC1CCCC1)c1cc(-c2ccccc2)on1,36.2% (active)
7,CC(=O)O[C@@]1(C(C)=O)CCC2[C@H]3C=C(C)C4=CC(=O)CC[C@@]4(C)C3CC[C@]21C (stereo partly drawn),-4.47%
8,Cc1cc(C)cc(N(CC(=O)NC2CCCC2)C(=O)CCC(=O)Nc2cc(C)on2)c1,-1.1%
9,NC(=O)C1(Nc2ccc(-c3ccccc3)cc2)CCCC1,0.26%
10,CCC(=O)NC(=Nc1nc2ccccc2s1)NC(=O)CC,12.5% (active)
11,COC(=O)c1c(-c2ccc(OC)cc2)c2c(c3c4ccccc4n(S(=O)(=O)c4ccc(C)cc4)c13)C(=O)N(C)C2,-0.11%
12,CC(CCN1CCC(C(O)(c2ccccc2)c2ccccc2)CC1)Oc1ccc([N+](=O)[O-])cc1Cl (stereo not drawn),4%
13,O=C(Nn1cnc2ccccc2c1=O)c1ccc([N+](=O)[O-])cc1Cl,-0.41%
14,FC(F)(F)c1cccc(-c2nc3ccccc3n2C(c2ccccc2)c2nc3ccccc3[nH]2)c1 (stereo not drawn),10.7% (active)
15,O=C(Nc1ccc(F)cc1)c1cc2c(s1)CCCC2,10.8% (active)
16,CC(=O)NC(c1ccccc1)c1nc(-c2cccc(C(C)C)c2)cs1 (stereo not drawn),1.94%
17,CCCNC(=O)c1cc2c(c(-c3cccc(-c4ccc(C#N)cc4)c3)n1)[C@@H](CCO)N(C(=O)CC)C2,-0.02%
18,CC(=NNC(=S)N1CCCCCC1)c1ccccn1,2.43%

# — PubChem BioAssay AID687014 (The Scripps Research Institute Molecular Screening Center, 2013)
